Bioassay records: PubChem, ICCB-Longwood Screening Facility, Harvard Medical School
In the library only some 0.52% were active in any assay of this set; here they are far more common.
S aureus helic – inhibitors of S. aureus replicative helicase, primary screen, biochemical, fluorescence unwinding readout | hit rate 0.05% among 120,000 | inhibition, % (concentration not given with the values) | purified S. aureus helicase, fluorescence unwinding assay | AID 485395, 2010; in the data active = inhibition above about 25%, passing the limit was not always enough;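 also: 0% = mean of negative control wells and 100% = mean of positive control wells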
Sa growth inh – S. aureus growth inhibition at 42 and 30 °C, primary screen, LtaS inhibitor project, RN4220, two temperatures. AID 720641, 2013. relative growth, % (test concentration not listed). OD600, 20 h, 42 °C; hits give low values. hit rate 0.53% among 170,000;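 active = relative growth at most 50% at the other temperature and 20+ points below 30 °C, or under 10% at both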
The depositor's hits bear a star; · = no result shown.

SMILES	S aureus helic	Sa growth inh
CN(C)c1ccc(O)c2c1C[C@H]1C[C@H]3[C@H](N(C)C)C(=O)C(C(N)=O)=C(O)[C@@]3(O)C(=O)C1=C2O	·	-0.4*
Cc1ccccc1Cn1nnc2c(=O)[nH]c(C3CCN(C(=O)c4ccccc4Cl)CC3)nc21	·	12
COc1ccc(-c2cc(C(F)(F)F)nc(S(C)(=O)=O)n2)cc1	·	28*
COc1cc(CC(=O)OCC(N)=O)cc(OC)c1OC	-14	96
COc1cc(C2CC(=O)Nc3nc(SC)[nH]c(=O)c32)ccc1OCC(N)=O (centres undefined)	22	99
CCn1cnc2cc(NCc3cccc(OC)c3)ccc21	40	83
CN1C(=O)CC(C(=O)Nc2ccc(C(=O)O)cc2)SC1=Nc1ccc(Cl)cc1 (centres undefined)	·	92
CC(C)c1ccc(NC(=O)CSC2=Nc3ccccc3C3=NC(CC(=O)NCc4ccc(F)cc4)C(=O)N23)cc1 (centres undefined)	·	102
CN(C(=O)CN1C(=O)C2CC=CCC2C1=O)C1CCS(=O)(=O)C1 (centres undefined)	11	86
COC(=O)CCC(=O)Nc1ccc(S(=O)(=O)Nc2cc(C)cc(C)c2)cc1	23	100
COc1ccccc1CNC(=O)c1ccc(-c2nc(CN3CCc4ccccc43)c(C)o2)cc1	·	128
O=C(NCCSc1nnnn1-c1ccccc1)C(c1ccccc1)c1ccccc1	-4	104
Cc1ccc(/C=C2\CCCC3=C2Nc2nnnn2C3c2ccc(C)cc2)cc1 (centres undefined)	9	0.7*
CC(NCC(=O)Nc1ccccc1C(=O)NC1CC1)c1ccc(F)cc1 (centres undefined)	-7	93
O=C(Nc1ccc(Cl)c(Cl)c1)Oc1ccc(NC(=O)c2ccco2)cc1	-2	3.7*
COc1ccc(N(Cc2ccccc2)C(=O)c2nc(SC)ncc2Cl)cc1	·	103
c1ccc(CSc2nnc(C3CCNCC3)o2)cc1	·	107
CC1=C/C(=N/Nc2nc3ccccc3[nH]2)CC(C)(C)C1	15	-0.4*
CCn1nnnc1SCC(=O)c1ccc(OC)cc1OC	4	88
CCN(c1ccccc1)S(=O)(=O)c1ccc(NC(=O)c2nc(S(C)(=O)=O)ncc2Cl)cc1	·	-1.4*
O=S(=O)(N=C1SCCS1)c1ccccc1	-12	·
Cc1ccc2cc3cc(C(=O)NCCC4=CCCCC4)oc3nc2c1	9	105
Cc1occc1C(=O)Nc1cc(C(C)(C)C)on1	-1	115
CCOC(=O)c1sc2ncccc2c1NC(=O)C(F)(F)F	·	93
CCOC(=O)c1c(NCC(=O)N2CCOCC2)sc2c1CC(C)(C)NC2(C)C	-7	96
SMILES	S aureus helic	Sa growth inh
CC(C)(C)NC(=S)Nc1cccc(Cl)c1	10	126
CCc1sc2ncnc(N(C)C)c2c1-c1ccccc1	10	92
Cc1ccc(NC(=O)CCc2c(C)nn3cnnc3c2C)cc1	3	86
O=C(O)Cn1ccccc1=O	7	44*
CC(C)C(=O)Nc1cccc2nsnc12	-2	1.2*
Clc1ccc(-c2cnc3nonc3n2)cc1	15	0.0*
Cc1cccc(-n2nnnc2S(C)(=O)=O)c1	·	-0.6*
Cc1cc2c(CCl)cc(=O)oc2cc1C(C)C	-5	92
CC1(C)S[C@@H]2[C@H](NC(=O)C(C(=O)O)c3ccccc3)C(=O)N2[C@H]1C(=O)O (some centres undefined)	·	0.0*
COc1cc2nc(N3CCN(c4cc(C)ccc4C)CC3)nc(N)c2cc1OC	-12	-0.7*
c1ccc(Nc2nc3ccccc3[nH]2)nc1	6	0.9*
O=S(=O)(c1ccc2c(c1)CCCN2)N1CCCCC1	-12	101
CCCN1C(C(=O)c2ccccc2)=C(OC(=O)c2ccc(F)cc2)c2ccccc2S1(=O)=O	·	26
O=C(COCc1cc(-c2ccc(F)cc2)on1)Nc1ccc(F)cc1F	17	92
CCOc1ccccc1NC(=O)Cn1c(=O)n(C(C)C)c(=O)c2oc3ccccc3c21	·	92
Cn1c(=N)n(CC(=O)c2ccc(-c3ccccc3)cc2)c2ccccc21	8	117
CN(C)c1ccc(N=Cc2cccn2C)cc1	-1	9.7*
CC1COc2c(N3CCN(C)CC3)c(F)cc3c(=O)c(C(=O)OCc4ccccn4)cn1c23 (centres undefined)	11	-1.0*
Oc1c(Cl)cc(Cl)c2cccnc12	·	65
CCOC(=O)c1c(-c2c(Cl)cccc2Cl)noc1N	·	104
CC1CN(Cc2csc(Nc3ccccc3)n2)CC(C)O1 (centres undefined)	12	0.7*
O=C1NC(=O)c2ccc3c4c(ccc1c24)C(=O)N(c1ccccc1)C3=O	24	5.5*
Cc1ccc(CNC(=O)c2cccc(Cn3cc(Cl)cn3)c2)cc1	5	90
N#Cc1c(Cl)nc(Cl)c(Cl)c1Cl	-3	66
